Assay results as given in PubChem BioAssay.

system: Noggin (protein binding on small-molecule microarray); assay: small molecules binding Noggin protein – biochemical, 635/667 nm fluorescence, primary screen (AID 1095); settings: 635 nm fluorescence, higher = more signal;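 note: score merges 667 nm feature fluorescence with signal to noise over triplicate slides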

| Compound | composite z-score |
| --- | --- |
| CC(=O)NCCCC[C@@H]1NC(=O)[C@@H]2C[C@H](C(=O)NCCCCCCN(C)C)[C@H](c3ccc(O)cc3)N2C1=O | 1.61 |
| O=C(NCc1ccccc1)[C@@]1(CCS(=O)(=O)c2ccccc2)COC(c2ccc(OCCCO)cc2)=N1 | 0.16 |
| O=C1O[C@@H](c2ccccc2)[C@@H](c2ccccc2)N2[C@@H](c3ccc(O)cc3)[C@]3(C(=O)Nc4ccccc43)[C@@H](C(=O)N3CCN(c4ncccn4)CC3)[C@H]12 | -0.534 |
| COc1ccc(C(O)C2C=CC3C(=O)N(C)C(=O)C3N2N2CCCCC2)cc1OCc1ccccc1 (configuration not stated) | -0.171 |
| COc1cc([C@@H]2N[C@H](C(=O)O)Cc3c2[nH]c2ccccc32)cc(OC)c1OC | 0.367 |
| COCCOC(=O)N1C(=O)[C@@]2(c3cc(C#CC4=CCCCC4)ccc31)[C@H](C(=O)NC[C@H](O)c1ccccc1)[C@H]1C(=O)O[C@H](c3ccccc3)[C@H](c3ccccc3)N1[C@@H]2c1ccccc1OCCO | 1.13 |
| COc1ccc(CCNC(=O)[C@@]2(c3ccc([N+](=O)[O-])cc3)CC(=O)N(C(C)C)[C@@H]2c2ccc(CO)cc2)cc1 | -1.2 |
| CC(=O)NCCCC[C@@H]1NC(=O)[C@H]2C[C@@H](C(=O)NCCCCCCN(C)C)[C@@H](c3ccc(O)cc3)N2C1=O | 1.71 |
| NC(=O)NCC#Cc1ccc2c(c1)[C@]1(C(=O)N2)[C@H](c2ccccc2OCCO)N2[C@H](c3ccccc3)[C@H](c3ccccc3)OC(=O)[C@H]2[C@@H]1C(=O)N1CCN(c2ncccn2)CC1 | 1.17 |
| CO[C@H]1COC(=O)CC=C[C@H](C)[C@@H](OC)COC(=O)CC=C[C@@H]1C | 0.764 |
| CN(C)C(=O)[C@@]1(Cc2ccccc2N=[N+]=[N-])N=C(c2ccc(OCCCO)cc2)O[C@H]1c1ccccc1CN=[N+]=[N-] | 1.35 |
| O=C(CS)NCCCCCNC(=O)[C@H]1C[C@H]2C(=O)N3CCC[C@H]3C(=O)N2[C@H]1c1ccc(O)cc1 | 0.0529 |
| Cc1ccccc1C(O)C1C=CC2C(=O)N(c3ccccc3)C(=O)C2N1Nc1ccc(C#N)cc1 (configuration not stated) | 0.247 |
| COC(=O)[C@@]1(Cc2ccccc2N=[N+]=[N-])N=C(c2ccc(OCCCO)cc2)O[C@H]1c1ccccc1CN=[N+]=[N-] | 0.836 |
| CCCCCCc1nc(C2CC2)c(C)c2c1[Si](C(C)C)(C(C)C)OC2 | 0.168 |
| C[N+](C)(C)CCCC[C@@H]1NC(=O)[C@H]2C[C@@H](C(=O)NCc3ccc(F)cc3)[C@@H](c3cccc(OCCO)c3)N2C1=O | 1.62 |
| CCCNC(=O)[C@@H]1c2ccccc2C(=O)N(Cc2cc(F)cc(C(F)(F)F)c2)[C@H]1c1ccc(CO)cc1 | 1.66 |
| C#CCCCON=C1C[C@@H](O)[C@@H](O)[C@@H]2[C@@H]3C(=O)N(Cc4ccc5c(c4)OCO5)C(=O)[C@@H]3CC[C@H]12 | 1.66 |
| Cc1ccc([C@@H]2CC=C(C(=O)O)[C@H](c3ccccc3)N2S(=O)(=O)c2ccc(C)cc2)cc1 | -0.971 |
| C=CCNC(=O)[C@H]1[C@@H]2C(=O)O[C@@H](c3ccccc3)[C@@H](c3ccccc3)N2[C@@H](c2ccc(O)cc2)[C@]12C(=O)Nc1ccc(C#CCNC(N)=O)cc12 | -0.643 |
| O=C(NCC(F)(F)F)[C@@H]1c2ccccc2C(=O)N(Cc2ccccc2Cl)[C@H]1c1ccc(CO)cc1 | -1.5 |
| C=C[C@H](OC)[C@@H](OC(=O)Nc1ccc(SC)cc1)c1ccc(OC)c(O)c1 | -0.878 |
| C=CC[C@]1(C(=O)OC)N=C(c2ccc(OCCCO)cc2)O[C@H]1c1ccccc1CN=[N+]=[N-] | -0.101 |
| COC(=O)Cn1c(C(=O)N2CCCC2)cc2c1C[C@H]1CN(C(=O)c3ccccc3)[C@@](Cc3ccccc3)(C(=O)OC)[C@@H]21 | -0.455 |
| Cc1ccc(S[C@]2(C(=O)NCCCN(C)C)CC(=O)N(Cc3ccccc3)[C@@H]2c2ccc(CO)cc2I)cc1 | -0.869 |
| C#CCCCON=C1C[C@@H](O)[C@@H](O)[C@@H]2[C@@H]3C(=O)N(Cc4ccc5c(c4)OCO5)C(=O)[C@@H]3CC[C@@H]12 | -0.0201 |

molecular target: Neurogenic locus notch homolog protein 3 (Homo sapiens) (UniProt Q9UM47); assay: small molecules binding NOTCH3 protein – biochemical, 635/667 nm fluorescence, primary screen (AID 1096); settings: small-molecule microarray, 635 nm fluorescence, higher = more signal
Sequence (Q9UM47 whole entry, looked up): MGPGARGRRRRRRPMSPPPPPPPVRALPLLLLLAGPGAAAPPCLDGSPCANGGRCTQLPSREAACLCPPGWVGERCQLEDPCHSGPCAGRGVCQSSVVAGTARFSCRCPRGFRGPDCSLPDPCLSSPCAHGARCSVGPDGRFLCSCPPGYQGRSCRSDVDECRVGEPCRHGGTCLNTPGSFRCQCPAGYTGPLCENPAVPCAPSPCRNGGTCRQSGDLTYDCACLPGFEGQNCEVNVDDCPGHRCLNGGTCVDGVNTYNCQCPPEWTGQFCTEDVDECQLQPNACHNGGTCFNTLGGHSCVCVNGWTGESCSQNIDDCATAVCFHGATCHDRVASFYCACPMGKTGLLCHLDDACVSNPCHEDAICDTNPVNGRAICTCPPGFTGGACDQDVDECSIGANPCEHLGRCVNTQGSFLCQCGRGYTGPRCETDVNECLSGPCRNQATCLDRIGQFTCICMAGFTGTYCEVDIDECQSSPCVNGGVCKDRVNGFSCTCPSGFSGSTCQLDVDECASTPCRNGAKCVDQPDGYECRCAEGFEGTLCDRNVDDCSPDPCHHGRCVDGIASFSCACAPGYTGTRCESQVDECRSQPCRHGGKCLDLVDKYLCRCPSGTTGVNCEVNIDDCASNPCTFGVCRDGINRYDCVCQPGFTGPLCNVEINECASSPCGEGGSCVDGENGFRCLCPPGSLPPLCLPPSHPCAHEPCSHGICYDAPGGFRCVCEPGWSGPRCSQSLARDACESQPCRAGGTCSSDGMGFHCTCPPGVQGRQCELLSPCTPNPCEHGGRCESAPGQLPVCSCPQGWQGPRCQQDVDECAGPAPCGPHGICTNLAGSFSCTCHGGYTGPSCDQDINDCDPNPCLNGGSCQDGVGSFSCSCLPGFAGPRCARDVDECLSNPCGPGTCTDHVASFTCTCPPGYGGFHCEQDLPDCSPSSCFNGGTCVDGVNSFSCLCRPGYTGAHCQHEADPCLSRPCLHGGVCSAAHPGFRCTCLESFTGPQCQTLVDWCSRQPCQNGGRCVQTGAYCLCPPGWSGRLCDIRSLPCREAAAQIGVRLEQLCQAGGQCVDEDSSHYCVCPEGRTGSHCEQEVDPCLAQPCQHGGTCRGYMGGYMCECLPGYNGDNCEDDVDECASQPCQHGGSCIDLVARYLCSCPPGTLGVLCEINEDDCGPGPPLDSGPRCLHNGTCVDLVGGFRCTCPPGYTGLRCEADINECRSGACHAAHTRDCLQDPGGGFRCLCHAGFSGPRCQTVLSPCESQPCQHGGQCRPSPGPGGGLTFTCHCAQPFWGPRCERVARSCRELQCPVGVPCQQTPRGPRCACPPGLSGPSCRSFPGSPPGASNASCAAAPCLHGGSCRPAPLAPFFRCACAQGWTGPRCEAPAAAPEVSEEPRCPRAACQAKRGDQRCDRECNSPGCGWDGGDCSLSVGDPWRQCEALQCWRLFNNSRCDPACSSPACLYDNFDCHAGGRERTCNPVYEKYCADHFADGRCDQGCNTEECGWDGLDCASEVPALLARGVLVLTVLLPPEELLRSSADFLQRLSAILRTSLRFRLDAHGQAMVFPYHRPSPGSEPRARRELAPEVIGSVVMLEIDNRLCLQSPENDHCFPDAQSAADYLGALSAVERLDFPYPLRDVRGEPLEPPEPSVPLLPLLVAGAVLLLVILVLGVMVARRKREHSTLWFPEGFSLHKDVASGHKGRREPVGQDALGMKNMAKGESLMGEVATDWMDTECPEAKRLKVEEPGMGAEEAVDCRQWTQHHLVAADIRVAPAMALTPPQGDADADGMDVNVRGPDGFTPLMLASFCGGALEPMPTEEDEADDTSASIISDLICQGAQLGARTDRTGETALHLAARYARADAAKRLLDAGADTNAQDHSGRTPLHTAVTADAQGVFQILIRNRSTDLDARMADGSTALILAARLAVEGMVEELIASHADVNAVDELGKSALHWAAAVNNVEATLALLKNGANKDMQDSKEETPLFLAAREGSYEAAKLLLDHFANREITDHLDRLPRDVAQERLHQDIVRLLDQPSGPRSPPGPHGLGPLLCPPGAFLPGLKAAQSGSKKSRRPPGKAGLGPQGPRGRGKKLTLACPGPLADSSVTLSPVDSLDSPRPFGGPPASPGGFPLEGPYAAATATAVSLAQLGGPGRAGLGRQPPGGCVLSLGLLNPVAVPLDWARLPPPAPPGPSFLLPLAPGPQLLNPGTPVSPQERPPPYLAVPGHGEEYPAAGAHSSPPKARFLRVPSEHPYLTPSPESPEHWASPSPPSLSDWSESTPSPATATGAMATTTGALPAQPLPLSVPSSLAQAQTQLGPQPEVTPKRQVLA

| Compound | composite z-score |
| --- | --- |
| C[C@@H]1CC[C@H]2C(=O)N3[C@@H](CC[C@@H](C)[C@@H]3c3cccc(N4CCOCC4)c3)C(=O)N2[C@H]1c1cccc(N2CCOCC2)c1 | 0.464 |
| O=C1c2ccccc2[C@](Cc2ccccc2I)(C(=O)O)[C@H](c2ccc(CO)cc2)N1C1CCCCC1 | 1.01 |
| COCCCNC(=O)[C@@]1(c2ccc([N+](=O)[O-])cc2)CC(=O)N(C2CCCCC2)[C@@H]1c1ccc(CO)cc1 | -0.193 |
| C=C(C(=O)CC[C@H](OC(=O)c1ccccc1-c1ccccc1C(=O)O)c1ccc(CO)o1)C(C)C | 0.951 |
| CSCC[C@@H]1NC(=O)CC=C[C@@H](C)COC(=O)[C@H](CCSC)NC(=O)CC=C[C@@H](C)COC1=O | -0.35 |
| CC1=C([C@H](O)CCc2ccccc2)[C@H](CO)[C@@H]2C(=O)N(Cc3ccccc3)C(=O)[C@@H]2C1 | 0.497 |
| CO[C@H]1COC(=O)[C@@H](C)NC(=O)CC=C[C@@H](C)[C@H](OC)COC(=O)CC=C[C@@H]1C | 0.134 |
| CC(C)NC(=O)[C@@]1(Cc2ccccc2I)c2ccccc2C(=O)N(C2CCCCC2)[C@H]1c1ccc(CO)cc1 | 1.14 |
| O=C1O[C@@H](c2ccccc2)[C@@H](c2ccccc2)N2[C@@H](c3ccccc3OCCO)[C@]3(C(=O)Nc4ccc(C#CC5=CCCCC5)cc43)[C@@H](C(=O)O)[C@H]12 | 1.05 |
| O=C1O[C@@H](c2ccccc2)[C@@H](c2ccccc2)N2[C@@H](c3ccc(OCCO)cc3)[C@]3(C(=O)Nc4ccc(C#CCCO)cc43)[C@@H](C(=O)N3CCN(c4ncccn4)CC3)[C@H]12 | 1.14 |
| CC(=O)NCCCC[C@@H]1NC(=O)[C@@H]2C[C@H](C(=O)NCCCCCCN(C)C)[C@H](c3ccc(O)cc3)N2C1=O | 1.08 |
| O=C(NCc1ccccc1)[C@@]1(CCS(=O)(=O)c2ccccc2)COC(c2ccc(OCCCO)cc2)=N1 | 1.13 |
| O=C1O[C@@H](c2ccccc2)[C@@H](c2ccccc2)N2[C@@H](c3ccc(O)cc3)[C@]3(C(=O)Nc4ccccc43)[C@@H](C(=O)N3CCN(c4ncccn4)CC3)[C@H]12 | 0.079 |
| COc1ccc(C(O)C2C=CC3C(=O)N(C)C(=O)C3N2N2CCCCC2)cc1OCc1ccccc1 (configuration not stated) | 1.12 |
| COc1cc([C@@H]2N[C@H](C(=O)O)Cc3c2[nH]c2ccccc32)cc(OC)c1OC | 0.475 |
| COCCOC(=O)N1C(=O)[C@@]2(c3cc(C#CC4=CCCCC4)ccc31)[C@H](C(=O)NC[C@H](O)c1ccccc1)[C@H]1C(=O)O[C@H](c3ccccc3)[C@H](c3ccccc3)N1[C@@H]2c1ccccc1OCCO | 1.07 |
| COc1ccc(CCNC(=O)[C@@]2(c3ccc([N+](=O)[O-])cc3)CC(=O)N(C(C)C)[C@@H]2c2ccc(CO)cc2)cc1 | -0.791 |
| CC(=O)NCCCC[C@@H]1NC(=O)[C@H]2C[C@@H](C(=O)NCCCCCCN(C)C)[C@@H](c3ccc(O)cc3)N2C1=O | 0.989 |

| Compound | composite z-score |
| --- | --- |
| NC(=O)NCC#Cc1ccc2c(c1)[C@]1(C(=O)N2)[C@H](c2ccccc2OCCO)N2[C@H](c3ccccc3)[C@H](c3ccccc3)OC(=O)[C@H]2[C@@H]1C(=O)N1CCN(c2ncccn2)CC1 | 1.02 |
| CO[C@H]1COC(=O)CC=C[C@H](C)[C@@H](OC)COC(=O)CC=C[C@@H]1C | -0.119 |
| CN(C)C(=O)[C@@]1(Cc2ccccc2N=[N+]=[N-])N=C(c2ccc(OCCCO)cc2)O[C@H]1c1ccccc1CN=[N+]=[N-] | 1.06 |
| O=C(CS)NCCCCCNC(=O)[C@H]1C[C@H]2C(=O)N3CCC[C@H]3C(=O)N2[C@H]1c1ccc(O)cc1 | -1.17 |
| Cc1ccccc1C(O)C1C=CC2C(=O)N(c3ccccc3)C(=O)C2N1Nc1ccc(C#N)cc1 (configuration not stated) | 1.07 |
| COC(=O)[C@@]1(Cc2ccccc2N=[N+]=[N-])N=C(c2ccc(OCCCO)cc2)O[C@H]1c1ccccc1CN=[N+]=[N-] | 0.041 |
| CCCCCCc1nc(C2CC2)c(C)c2c1[Si](C(C)C)(C(C)C)OC2 | -1.26 |
| C[N+](C)(C)CCCC[C@@H]1NC(=O)[C@H]2C[C@@H](C(=O)NCc3ccc(F)cc3)[C@@H](c3cccc(OCCO)c3)N2C1=O | 0.716 |
| CCCNC(=O)[C@@H]1c2ccccc2C(=O)N(Cc2cc(F)cc(C(F)(F)F)c2)[C@H]1c1ccc(CO)cc1 | 1.05 |
| C#CCCCON=C1C[C@@H](O)[C@@H](O)[C@@H]2[C@@H]3C(=O)N(Cc4ccc5c(c4)OCO5)C(=O)[C@@H]3CC[C@H]12 | 0.513 |
| Cc1ccc([C@@H]2CC=C(C(=O)O)[C@H](c3ccccc3)N2S(=O)(=O)c2ccc(C)cc2)cc1 | 0.673 |
| C=CCNC(=O)[C@H]1[C@@H]2C(=O)O[C@@H](c3ccccc3)[C@@H](c3ccccc3)N2[C@@H](c2ccc(O)cc2)[C@]12C(=O)Nc1ccc(C#CCNC(N)=O)cc12 | -1.01 |
| O=C(NCC(F)(F)F)[C@@H]1c2ccccc2C(=O)N(Cc2ccccc2Cl)[C@H]1c1ccc(CO)cc1 | -1.14 |
| C=C[C@H](OC)[C@@H](OC(=O)Nc1ccc(SC)cc1)c1ccc(OC)c(O)c1 | -0.321 |
| C=CC[C@]1(C(=O)OC)N=C(c2ccc(OCCCO)cc2)O[C@H]1c1ccccc1CN=[N+]=[N-] | -0.823 |
| COC(=O)Cn1c(C(=O)N2CCCC2)cc2c1C[C@H]1CN(C(=O)c3ccccc3)[C@@](Cc3ccccc3)(C(=O)OC)[C@@H]21 | 0.74 |
| Cc1ccc(S[C@]2(C(=O)NCCCN(C)C)CC(=O)N(Cc3ccccc3)[C@@H]2c2ccc(CO)cc2I)cc1 | -0.723 |
| C#CCCCON=C1C[C@@H](O)[C@@H](O)[C@@H]2[C@@H]3C(=O)N(Cc4ccc5c(c4)OCO5)C(=O)[C@@H]3CC[C@@H]12 | 0.0568 |
